# Yeast superoxide – caloric restriction mimetics inhibiting age-related superoxide in yeast; hit rate 0.18% among 330,000; superoxide response (% of plate mean), % at 10 µM; S. cerevisiae aged cells, superoxide DHE fluorescence; hits give low values;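 active means superoxide response under a set limit, about three screen SD below normal, cut at about 65% in these data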;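 further: yeast aged for seven days with compound at 30 °C before DHE staining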
# NLRP3 yeast inh – NALP3 inhibition in yeast; Yeast reconstituted NLRP3/ASC/caspase-1, beta-gal luminescence, 24 h; AID 2825; inhibition, % at 10 µM; hit rate 0.39% among 330,000;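 active means inhibition of 50% or more; inactive means inhibition below 50%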
# tim23-1 inh – growth inhibitors of tim23-1 mutant yeast; S. cerevisiae tim23-1 growth, BacTiter-Glo luminescence, 24 h; inhibition, % at 20 µM; hit rate 1.3% among 330,000;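 active means growth inhibition of the mutant yeast at or above 50%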;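 further: temperature-sensitive mutant grown at 25 °C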
# TIM10 inh – growth inhibitors of TIM10 yeast strain; S. cerevisiae TIM10 strain growth, BacTiter-Glo luminescence, 24 h; hit rate 1.4% among 330,000; inhibition, % at 10 µM;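 active means inhibition of 40% or more at the single tested concentration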;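 further: wild-type TIM10 isogenic control strain grown at permissive 25 °C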
# tim10-1 inh – growth inhibitors of tim10-1 mutant yeast | S. cerevisiae tim10-1 ts strain growth, BacTiter-Glo, 24 h | inhibition, % at 20 µM | hit rate 2.2% among 330,000 | AID 463190;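 active means inhibition of at least 40%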;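 further: mutant grown at 25 °C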
# tim10-1 confirm – confirmation of tim10-1 mutant yeast growth inhibitors. shares compounds with tim10-1 inh. S. cerevisiae tim10-1 ts strain growth, BacTiter-Glo, 24 h. inhibition, % at 20 µM. hit rate 56% among 7,400;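 active means inhibition of yeast growth at or above a set limit in either of two repeat tests at 20 µM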;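 further: tim10-1 mutant grown at permissive 25 °C to find synthetic lethal compounds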
# Numbers stand for hits; – = inactive; · = not tested or not shown. Sampled rows, rich in hits. Any-hit rate of the full collection: about 3.8%.
SMILES,Yeast superoxide,NLRP3 yeast inh,tim23-1 inh,TIM10 inh,tim10-1 inh,tim10-1 confirm
COc1ccc(C(C)=O)c(Oc2nc(CN3CCOCC3)nc3scc(-c4cccs4)c23)c1,–,–,–,–,40,–
O=C(Nc1ccc(Cl)cn1)C1C(c2ccccc2)C1(Cl)Cl (stereo unspecified),–,–,–,–,46,34
CC(=O)c1cc(NC(=O)c2ccc(Cl)cc2)c(=O)oc1/C=C/N(C)C,–,–,–,–,46,–
COC(/C(=N/O)c1ccc(Cl)cc1)c1ccccc1 (stereo unspecified),–,–,–,–,46.6,31.0
O=C(Oc1ccccc1)N1CCN(C(=O)c2ccco2)CC1,–,–,–,–,–,·
CCOC(=O)c1c(-c2ccc(C)o2)csc1NC(=S)NC(=O)N(C)C,–,–,–,–,55.4,45.5
CC(C)(C)n1nnnc1C(c1ccc(Cl)cc1)N1CCCc2ccccc21 (stereo unspecified),–,–,–,–,–,·
CC1Cc2nc(SCC(=O)N3CCc4ccccc43)n(C)c(=O)c2S1 (stereo unspecified),–,–,–,–,–,·
Cc1ccc(Cl)c(OC(=O)C2CSC3(C)CCC(=O)N23)c1 (stereo unspecified),–,–,–,–,40,–
COc1cc(CCC(=O)Nc2ccc(S(=O)(=O)NC3=NCCCCC3)cc2)cc(OC)c1OC,–,–,–,–,–,·
CCCn1c(SCc2ccon2)nc2ccccc2c1=O,–,–,–,–,–,·
CCN(CC)C(=O)c1ccc(COc2ccccc2Cl)cc1,–,–,–,–,42,–
O=[N+]([O-])c1ccccc1N/N=C/c1c[nH]c2ccccc12,–,–,–,–,69,57
COc1ccccc1C(=O)Nc1ccccc1N1CCN(C(=O)c2ccc(Cl)cc2)CC1,–,–,–,–,47,–
CN(CC(=O)NC1CC(C)(C)NC(C)(C)C1)S(=O)(=O)c1ccc(Br)cc1,–,–,–,–,–,·
CC(CCc1ccccc1)NC(=O)COC(=O)c1ccc([N+](=O)[O-])cc1 (stereo unspecified),–,–,–,–,–,·
CCN(CC(=O)Nc1ccc(NC(C)=O)cc1)C(=O)c1ccc(N2CCCC2)c([N+](=O)[O-])c1,·,–,–,–,–,·
CSc1nc(N)c(C(=O)NC2CCCCC2)s1,–,–,–,–,–,·
CCOc1ccc(Nc2nc(Cc3nnc(SCC(=O)c4ccc(C)c(C)c4)o3)cs2)cc1,–,–,–,–,–,·
Cn1c(=O)n(C)c2cc([N+](=O)[O-])c(N3CCN(C(=O)c4cccc(Cl)c4)CC3)cc21,–,–,–,–,41.0,–
NC(=O)CC(NC(=O)c1ccccc1)c1ccc(N2CCN(c3ccccc3)CC2)c([N+](=O)[O-])c1 (stereo unspecified),–,–,–,–,–,·
CCOc1ccc(N2C(=O)/C(=C/c3cc(OC)c(OC)c(OC)c3)N(CC(=O)OC)C2=S)cc1,–,–,–,–,–,·
CCOC(=O)c1cnc2ccc(OCC)cc2c1NCc1ccccc1OC,–,–,–,–,43,34
O=C(NC(=S)N1CCCc2ccccc21)c1ccco1,–,–,–,–,–,·
Cc1cccc(NC(=O)CN(CC2CCCO2)C(=O)c2cc3ccccc3o2)c1C (stereo unspecified),·,–,–,–,–,·
SMILES,Yeast superoxide,NLRP3 yeast inh,tim23-1 inh,TIM10 inh,tim10-1 inh,tim10-1 confirm
CCC(=O)c1ccc(OCC(=O)OCC(=O)N2CCCc3ccccc32)cc1,–,–,–,–,43,–
O=C(c1cc(-c2ccco2)nn1-c1cccc(Cl)c1)N1CCCCC1,–,–,–,–,46,–
Cc1cnc(=O)[nH]c1SCC(=O)c1ccc(F)cc1,–,–,–,–,–,·
CCn1c(=O)c(C(=O)NCCCc2ccccc2)c(O)c2ccccc21,–,–,–,–,–,·
N/C(=N\OC(=O)Cc1ccc(-c2ccccc2)cc1)c1cccnc1,–,–,–,–,47.0,39.0
S=C(NNc1ccnc2cc(Cl)ccc12)Nc1ccc(Cl)cc1Cl,–,–,–,–,–,·
C=C(CO)C1Cc2cc(C(C)=O)ccc2O1 (stereo unspecified),–,–,–,–,–,·
Cc1ccc(C)c(N2CCN(C(=O)c3ccc4c(c3)c(C)c(C)n4C)CC2)c1,–,–,–,–,43.4,–
Cc1ccc2cccc(NC(=S)NC(=O)c3ccnn3C)c2n1,–,–,–,–,43,–
Cc1c(C(=O)N2CCOCC2)sc(NC(=O)c2ccccc2F)c1C#N,–,–,–,–,–,·
CC1CC(C)CN(CCCNS(=O)(=O)c2cc(Br)cc3c2N(C(=O)C2CC2)CC3)C1 (stereo unspecified),–,–,–,–,–,·
CC(=O)c1ccccc1Oc1nc(CN2CCOCC2)nc2scc(-c3cccs3)c12,–,–,–,–,–,·
Cc1nn(-c2ccc3ccccc3c2)c(=O)c2ccccc12,–,–,–,–,40,–
Cc1ccc(S(=O)(=O)CCC(=O)N(CCCN2CCOCC2)c2nc3ccccc3s2)cc1,–,–,–,–,42,42
CN(C)S(=O)(=O)N1CCN(c2cc(Cl)ccc2Cl)CC1,–,–,–,–,43.2,–
OCC1(Cc2cccc(Cl)c2)CCCN(Cc2ccc3cc(F)ccc3n2)C1 (stereo unspecified),–,–,–,–,48,–
CN(C)C(=O)CSc1nnc(-c2cc(-c3cccs3)nc3ccccc23)o1,–,–,–,–,40,38
O=C(O)CCC(=O)Nc1cccc2cccnc12,–,–,–,–,72,–
N/C(=N\OC(=O)c1cc(Br)ccc1Cl)c1cccnc1,–,–,–,–,47,49
Cc1ccc(Sc2ccc([N+](=O)[O-])cc2[N+](=O)[O-])nc1,–,–,–,–,40,37
Nc1nc(-c2ccc(Br)cc2)cs1,–,–,–,–,55.8,46.4
COc1ccc(S(=O)(=O)NCC2CCCN(C(=O)CSC)C2)cc1 (stereo unspecified),–,–,–,–,–,·
O=C(Nc1ccccc1N1CCOCC1)c1ccccc1[N+](=O)[O-],–,–,–,–,–,·
CN(C)CCCN(C(=O)c1ccc(C(=O)c2ccccc2)cc1)c1nc2ccc(F)cc2s1,–,–,–,–,49,–
CNC(=O)c1c(NC(=O)c2ccco2)sc2c1CCC2,–,–,–,–,41,–
CC(=O)NNC(=O)c1[nH]c2ccc(Cl)cc2c1-c1ccccc1,–,–,–,–,–,·
Cc1cc(C)c2c(NC(=S)NC(=O)c3ccccc3)nn(C)c2n1,–,–,–,–,50,–
CC(=O)N1CCN(c2ccc(NC(=O)C(C)Oc3ccc(Cl)cc3Cl)cc2)CC1 (stereo unspecified),–,–,–,–,45,31
c1ccc(Nc2nc(-c3ccccn3)cs2)cc1,–,–,–,–,45.7,–
